The values below come from article PMC5515408, “Sequence-specific DNA binding by MYC/MAX to low-affinity non-E-box motifs”.

Over roughly 4,500 sequences, “log2 normalized fluorescence” has its median near -0.34; the highest 2% begin near 3.3. For the sample, the highest values were picked, then their nearest neighbours and some sequences at random.

MAX:MAX (p21), sequence (P61244 other isoform, or with tags, fused parts or gaps): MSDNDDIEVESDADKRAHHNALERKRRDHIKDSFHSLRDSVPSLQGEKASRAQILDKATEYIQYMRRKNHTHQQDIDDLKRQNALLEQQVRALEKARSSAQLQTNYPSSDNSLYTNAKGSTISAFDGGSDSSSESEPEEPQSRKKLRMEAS

This assay has as its target MAX:MAX (p21) (human, UniProt P61244-2 1-151). Briefly: protein-binding microarray (anti-MAX antibody); PBM: 15 mM Tris-HCl pH 7.5, 100 mM KCl, 0.075% NP40, 7.5 mM beta-mercaptoethanol, 375 ng/ul BSA, 8 ng/ul poly(dA-dT):(dA-dT), 550 ng complex, 60 min, room tempe; high values mean tight binding. Conditions: protein: recombinant; tags: 6xHis; chain copies: 2; label: 3' end of printed strand (linker) attached to glass slide; dsDNA, one strand shown. In short, it runs like this:
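Binding, given as log2 normalized fluorescence, was measured on a custom Agilent glass array. The array bore ~5000 unique 12-nt sequences spotted in triplicate and converted to double strands by primer extension. It was incubated with 550 ng of human His-tagged MYC:MAX or MAX:MAX dimers from E. coli for 60 min at room temperature in Tris-KCl buffer, pH 7.5, with NP40, BSA and poly(dA-dT) competitor, and bound protein was detected with anti-MAX and secondary antibodies and scanned at 543 nm.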
With “CCGGCTGACAAAGTGTATTAATAGCTAAGATTACTATATCGACG”, the binding signal is -0.349 log2 normalized fluorescence.

Turning to “CCGGCTAACACGTGATATTAATAGCTAAGATTACTATATCGACG”, the binding signal was 3.18 log2 normalized fluorescence.

For “CCGGCTGACCCGTCGTATTAATAGCTAAGATTACTATATCGACG”, the binding signal is -0.382 log2 normalized fluorescence.

For the sequence “CCGGCTTACACGTGCTATTAATAGCTAAGATTACTATATCGACG”, the binding signal was 3.57 log2 normalized fluorescence.

As for “CCGGCAGACACGTGGTATTAATAGCTAAGATTACTATATCGACG”, the binding signal was 3.08 log2 normalized fluorescence.

As to “CCGGCTGTGACGTGGTATTAATAGCTAAGATTACTATATCGACG”, the binding signal is 1.45 log2 normalized fluorescence.

For the sequence “CCGGCAACCACGTGGTATTAATAGCTAAGATTACTATATCGACG”, the binding signal is 3.15 log2 normalized fluorescence.

Consider “CCGGCGGACACGTGTGATTAATAGCTAAGATTACTATATCGACG”, for which the binding signal is 3.15 log2 normalized fluorescence.

Regarding “CCGGCTGAATCCCAGTATTAATAGCTAAGATTACTATATCGACG”, the binding signal was -0.681 log2 normalized fluorescence.

Take “CCGGCTGACACGTGACATTAATAGCTAAGATTACTATATCGACG”: the binding signal is 3.44 log2 normalized fluorescence.

In the case of “CCGGCTGCCACGTGGAATTAATAGCTAAGATTACTATATCGACG”, the binding signal is 3.31 log2 normalized fluorescence.

Consider “CCGGCTGCCTCGTGGTATTAATAGCTAAGATTACTATATCGACG”, for which the binding signal is 3.36 log2 normalized fluorescence.

For the sequence “CCGGCTGAGCAGGAGTATTAATAGCTAAGATTACTATATCGACG”, the binding signal is -0.201 log2 normalized fluorescence.

In the case of “CCGGCTGAGGTCTTGTATTAATAGCTAAGATTACTATATCGACG”, the binding signal was -0.72 log2 normalized fluorescence.

Take “CCGGCTTAAACGTGTTATTAATAGCTAAGATTACTATATCGACG”: the binding signal was 2.7 log2 normalized fluorescence.

With “CCGGCTGAAGAACCGTATTAATAGCTAAGATTACTATATCGACG”, the binding signal was -0.66 log2 normalized fluorescence.

Regarding “CCGGCTGAGGAGGCGTATTAATAGCTAAGATTACTATATCGACG”, the binding signal was -0.734 log2 normalized fluorescence.

In the case of “CCGGCTGGCACCTGGTATTAATAGCTAAGATTACTATATCGACG”, the binding signal is 1.88 log2 normalized fluorescence.

As for “CCGGCGGACTCGTGGTATTAATAGCTAAGATTACTATATCGACG”, the binding signal is 3.3 log2 normalized fluorescence.

Take “CCGGCTGGCACGTGGTTTTAATAGCTAAGATTACTATATCGACG”: the binding signal was 3.33 log2 normalized fluorescence.

In the case of “CCGGCTGAACTACCGTATTAATAGCTAAGATTACTATATCGACG”, the binding signal is -0.334 log2 normalized fluorescence.

Consider “CCGGCTGACGCCGTGTATTAATAGCTAAGATTACTATATCGACG”, for which the binding signal is 0.693 log2 normalized fluorescence.

Take “CCGGCTGACACAGGGTATTAATAGCTAAGATTACTATATCGACG”: the binding signal was 0.747 log2 normalized fluorescence.

With “CCGGCTCATACGTGGAATTAATAGCTAAGATTACTATATCGACG”, the binding signal was 1.28 log2 normalized fluorescence.

For the sequence “CCGGCTAGCACGTGGTATTAATAGCTAAGATTACTATATCGACG”, the binding signal was 3.44 log2 normalized fluorescence.

In the case of “CCGGCTTATACGTGATATTAATAGCTAAGATTACTATATCGACG”, the binding signal is 0.467 log2 normalized fluorescence.

As for “CCGGCTTACACATGCTATTAATAGCTAAGATTACTATATCGACG”, the binding signal was 3.23 log2 normalized fluorescence.

With “CCGGCTGCCACGAGGAATTAATAGCTAAGATTACTATATCGACG”, the binding signal is 3.34 log2 normalized fluorescence.

As to “CCGGCTGGCACCTGGTTTTAATAGCTAAGATTACTATATCGACG”, the binding signal was 1.82 log2 normalized fluorescence.

Turning to “CCGGCTGAAGTTATGTATTAATAGCTAAGATTACTATATCGACG”, the binding signal is -0.594 log2 normalized fluorescence.

With “CCGGCTGAAACGTGGAATTAATAGCTAAGATTACTATATCGACG”, the binding signal is 2.54 log2 normalized fluorescence.

Regarding “CCGGCTGACGTGTCGTATTAATAGCTAAGATTACTATATCGACG”, the binding signal is 1.07 log2 normalized fluorescence.

“CCGGCTGACACGTGAGTTTAATAGCTAAGATTACTATATCGACG”: the binding signal is 3.25 log2 normalized fluorescence.

On to “CCGGCTGATACCTGGTGTTAATAGCTAAGATTACTATATCGACG”, for which the binding signal was -0.298 log2 normalized fluorescence.

Regarding “CCGGCTGACATGTGGCCTTAATAGCTAAGATTACTATATCGACG”, the binding signal is 2.99 log2 normalized fluorescence.

In the case of “CCGGCTGATTGCGAGTATTAATAGCTAAGATTACTATATCGACG”, the binding signal was -0.512 log2 normalized fluorescence.

For the sequence “CCGGCTGACCCAAGGTATTAATAGCTAAGATTACTATATCGACG”, the binding signal is -0.0673 log2 normalized fluorescence.

On to “CCGGCTGATGCAGCGTATTAATAGCTAAGATTACTATATCGACG”, for which the binding signal was -0.0989 log2 normalized fluorescence.

For “CCGGCTGTCACGTGGTATTAATAGCTAAGATTACTATATCGACG”, the binding signal is 3.12 log2 normalized fluorescence.

“CCGGCTGTCACGTGATATTAATAGCTAAGATTACTATATCGACG”: the binding signal is 3.2 log2 normalized fluorescence.

For “CCGGCTAACGCGTGGTATTAATAGCTAAGATTACTATATCGACG”, the binding signal is 3.26 log2 normalized fluorescence.

On to “CCGGCTATCACGTGGGATTAATAGCTAAGATTACTATATCGACG”, for which the binding signal is 3.05 log2 normalized fluorescence.

For “CCGGCTGACAAATCGTATTAATAGCTAAGATTACTATATCGACG”, the binding signal is -0.658 log2 normalized fluorescence.

Consider “CCGGCTGACGCAGGGTATTAATAGCTAAGATTACTATATCGACG”, for which the binding signal was -0.104 log2 normalized fluorescence.

In the case of “CCGGCTGAGCACTGGTATTAATAGCTAAGATTACTATATCGACG”, the binding signal was -0.181 log2 normalized fluorescence.

For “CCGGCTGACACGTGACGTTAATAGCTAAGATTACTATATCGACG”, the binding signal was 3.23 log2 normalized fluorescence.

Consider “CCGGCTGGCGCATGGTATTAATAGCTAAGATTACTATATCGACG”, for which the binding signal is 3.17 log2 normalized fluorescence.

In the case of “CCGGCTGACACGTTATATTAATAGCTAAGATTACTATATCGACG”, the binding signal is 2.87 log2 normalized fluorescence.

On to “CCGGCCGACACGGCGTATTAATAGCTAAGATTACTATATCGACG”, for which the binding signal is 0.94 log2 normalized fluorescence.

As for “CCGGCTGAGACGCCGTATTAATAGCTAAGATTACTATATCGACG”, the binding signal was -0.749 log2 normalized fluorescence.

With “CCGGCTGAGTGGATGTATTAATAGCTAAGATTACTATATCGACG”, the binding signal is 0.0423 log2 normalized fluorescence.

With “CCGGCTGACTAGGCGTATTAATAGCTAAGATTACTATATCGACG”, the binding signal is -0.638 log2 normalized fluorescence.

Consider “CCGGCTGAACCCTGGTATTAATAGCTAAGATTACTATATCGACG”, for which the binding signal is -0.595 log2 normalized fluorescence.
